PP5 inh = PP5 phosphatase inhibitors, primary screen, biochemical, fluorescence. Serine/threonine-protein phosphatase 5 (Homo sapiens), P53041. purified PP5c, OMFP substrate fluorescence. inhibition, % at 6.7 µM. 320,000 tested, 0.18% active. AID 1987, 2009;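 active = inhibition above the campaign's mean inhibition across all tested compounds plus 3 SD, cut at about 9.5% in these data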;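 also: 0% = DMSO only and 100% = 100 µM cantharidin control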
Granule exo inh = LAMP-1 surface exposure blockers, TALL-104 cells – cell-based, flow cytometry, MLPCN library, primary screen; TALL-104 LAMP-1 surface exposure; cells stimulated with thapsigargin and PMA; inhibition, % at 10 µM; 360,000 tested, 0.66% active; AID 651702, 2012;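 active = inhibition above about 55%, limit read from the data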
IDE cell activ = human IDE activators in live cells, primary screen, fluorescence polarization, HEK cells, FAbeta-B substrate; Insulin-degrading enzyme (Homo sapiens), P14735; FAbeta-B cleavage; 0% vehicle, 100% cell-free pure enzyme wells; 340,000 tested, 0.073% active; AID 493087, 2011; activation, % at 5.96 µM;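 active = activation above the mean of all tested compounds plus 3 SD, set per screening campaign, cut at about 17% in these data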
Target sequence (P14735 whole entry, looked up): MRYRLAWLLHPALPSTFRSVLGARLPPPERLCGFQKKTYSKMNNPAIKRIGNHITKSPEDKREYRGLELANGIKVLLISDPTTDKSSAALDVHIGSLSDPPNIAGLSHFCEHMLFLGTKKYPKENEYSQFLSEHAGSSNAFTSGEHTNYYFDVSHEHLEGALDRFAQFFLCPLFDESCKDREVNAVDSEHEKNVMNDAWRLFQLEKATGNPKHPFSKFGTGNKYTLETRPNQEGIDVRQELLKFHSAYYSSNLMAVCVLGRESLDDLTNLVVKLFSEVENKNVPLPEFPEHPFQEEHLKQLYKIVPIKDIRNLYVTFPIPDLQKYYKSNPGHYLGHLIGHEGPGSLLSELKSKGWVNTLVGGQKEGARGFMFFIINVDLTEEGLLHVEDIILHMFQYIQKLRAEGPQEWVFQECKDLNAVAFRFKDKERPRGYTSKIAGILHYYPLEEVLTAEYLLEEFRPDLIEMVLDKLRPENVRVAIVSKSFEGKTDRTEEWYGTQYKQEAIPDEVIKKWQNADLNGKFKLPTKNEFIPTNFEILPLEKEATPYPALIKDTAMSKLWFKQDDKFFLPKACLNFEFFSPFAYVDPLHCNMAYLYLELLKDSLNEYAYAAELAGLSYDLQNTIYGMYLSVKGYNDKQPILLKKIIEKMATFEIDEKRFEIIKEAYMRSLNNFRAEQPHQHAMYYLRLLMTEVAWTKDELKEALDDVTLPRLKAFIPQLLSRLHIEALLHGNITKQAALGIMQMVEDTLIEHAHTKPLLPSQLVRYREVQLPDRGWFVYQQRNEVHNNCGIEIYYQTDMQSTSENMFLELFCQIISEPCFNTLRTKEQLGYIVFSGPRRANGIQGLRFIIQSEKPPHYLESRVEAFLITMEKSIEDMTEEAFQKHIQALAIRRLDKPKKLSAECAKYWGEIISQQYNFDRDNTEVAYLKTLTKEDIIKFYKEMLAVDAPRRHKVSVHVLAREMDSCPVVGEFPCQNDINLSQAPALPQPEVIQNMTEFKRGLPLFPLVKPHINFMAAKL
PP1 inh = PP1-alpha phosphatase inhibitors, primary screen, counter-screen for PP5 inhibitor project, biochemical, fluorescence, OMFP substrate, single point; Serine/threonine-protein phosphatase PP1-alpha catalytic subunit (Homo sapiens), P62136; purified PP1alpha; inhibition, % at 6.7 µM; 320,000 tested, 0.9% active; AID 2235, 2010;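 active = inhibition above the mean inhibition of all tested compounds plus 3 SD, computed separately for each screening campaign, cut at about 15% in these data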
SKKanGAS inh = S. pyogenes SKKanGAS growth inhibitors in kanamycin, primary screen, streptokinase expression inhibitor project, SKKanGAS strain, BacTiter-Glo luminescence; 300,000 tested, 1.3% active; 6 h; inhibition, % at 7.5 µM; AID 1662, 2009;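 active = mean replicate score, as percent of positive control median, at least 50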;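 also: strain carries kanamycin resistance gene driven by streptokinase promoter and grows in 40 µg/ml kanamycin; loss of luminescence reflects streptokinase promoter inhibition or plain growth inhibition; 0% = median of DMSO wells and 100% = positive control at its reference dose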
IDE cell inh = human IDE inhibitors in live cells, primary screen, fluorescence polarization, HEK cells, FAbetaB substrate; Insulin-degrading enzyme (Homo sapiens), P14735; FAbetaB cleavage; inhibition, % at 5.59 µM; 320,000 tested, 0.41% active;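 active = percent inhibition above the average of all tested compounds plus 3 SD, set per screening campaign, cut at about 16% in these data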;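 also: IDE supplied by intact live HEK cells; FP after avidin binding of uncleaved biotin substrate so inhibition keeps polarization high; 0% = DMSO wells and 100% = 60 µM reference IDE inhibitor Ii1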
PP1 confirm = PP1 phosphatase inhibitors, confirmation, biochemical, fluorescence, OMFP substrate, triplicate; shares compounds with PP1 inh; purified PP1alpha; inhibition, % at 6.7 µM; 1,900 tested, 52% active; AID 2358, 2010;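 active = mean PP1 inhibition above a set limit taken from the earlier primary screen, cut at about 15% in these data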
PP5 counter = PP5 phosphatase inhibition by PP1 hits, confirmation, counter-screen for PP1 inhibitor project, biochemical, fluorescence, triplicate; shares compounds with PP1 inh; purified PP5c, OMFP fluorescence; inhibition, % at 6.7 µM; 1,900 tested, 4% active;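 active = mean PP5 inhibition over triplicate wells above about 9.5% taken from the earlier PP1 screen, limit read from the data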
* = called active by the depositor. The list is not random: actives were taken first. Their share in the collection is about 2.8%.

`O=C(N=Nc1c(O)[nH]c2ccccc12)c1cc(-c2cccs2)[nH]n1` gave PP5 inh 4.4, Granule exo inh -1.8, IDE cell activ -2.0, PP1 inh 17.8*, SKKanGAS inh 11.5, IDE cell inh -9.9, PP1 confirm 23.9* and PP5 counter 2.9.
CCOc1ccc(/C=N/NC(=O)c2nnn(-c3nonc3N)c2CN2CCC(C)CC2)cc1 was read as PP5 inh 1.2, Granule exo inh 17.7, IDE cell activ -1.7, PP1 inh 3.4, SKKanGAS inh -3.5 and IDE cell inh 0.7.
For O=C(O)c1cc(-c2ccc(Cl)cc2)n(-c2ccccc2)n1 the results were PP5 inh 2.3, Granule exo inh -4.9, IDE cell activ 3.1, PP1 inh 41.8*, SKKanGAS inh -17.5, IDE cell inh -0.3, PP1 confirm 43.1* and PP5 counter -5.7.
For COc1ccc(N2C(=O)C(CC(N)=O)N(NC(=O)CCc3ccccc3)C2=O)cc1 (stereo not given) the results were PP5 inh -0.6, Granule exo inh -3.2, IDE cell activ -6.7, PP1 inh -4.9, SKKanGAS inh -5.9 and IDE cell inh 4.0.
For Cc1cc(C)c(CN2CCN(C(=O)Cn3cnc4c(OCc5ccccc5)ncnc43)CC2)c(C)c1 the results were Granule exo inh 10.0, IDE cell activ 0.6 and IDE cell inh -4.8.
For CN1C(=O)c2cccc3c(Br)ccc(c23)C1=O the results were PP5 inh -2.2, Granule exo inh 31.9, PP1 inh 3.3, SKKanGAS inh -5.6 and IDE cell inh -0.8.
Screening CC1CCN(S(=O)(=O)c2ccc(C(=O)Nc3nnc(C4CC4)o3)cc2)CC1 returned PP5 inh 2.3, Granule exo inh 1.9, IDE cell activ 3.8, PP1 inh 23.1*, SKKanGAS inh 17.3, IDE cell inh 4.3, PP1 confirm 23.5* and PP5 counter 5.7.
Screening CC1CCCCN1S(=O)(=O)c1ccc(C(=O)Nc2nnc(-c3ccccn3)o2)cc1 (stereo not given) returned PP5 inh 4.0, Granule exo inh -4.0, IDE cell activ 5.7, PP1 inh 23.0*, SKKanGAS inh 17.9, IDE cell inh 4.2, PP1 confirm 22.3* and PP5 counter 0.8.
`C1CCC(c2nn3c(-c4n[nH]c5c4CCC5)nnc3s2)CC1` gave PP5 inh 1.5, Granule exo inh 0.9, IDE cell activ 1.0, PP1 inh 1.3, SKKanGAS inh 2.4 and IDE cell inh 1.6.
For FC(F)(F)c1ccc(C2[C@H]3CN(Cc4cccnc4)[C@H](c4ccccc4)C34CC2(c2cccnc2)C4)cc1 (stereo not given in full) the results were PP5 inh 5.4, Granule exo inh 5.2, IDE cell activ 4.7, PP1 inh 18.9*, SKKanGAS inh 52.6*, IDE cell inh 4.0, PP1 confirm 7.1 and PP5 counter -0.6.
`Nc1ccc(C(=O)N/N=C\c2ccc(OC(=O)c3ccccc3Cl)cc2)cc1` gave PP5 inh -2.3, Granule exo inh -1.5, IDE cell activ -12.4, PP1 inh -0.2, SKKanGAS inh 0.8 and IDE cell inh 4.2.
Screening O=C(Cc1ccccc1)Nc1nc2ccccc2[nH]1 returned PP5 inh 1.3, Granule exo inh 3.1, IDE cell activ -4.8, PP1 inh -4.2, SKKanGAS inh 0.9 and IDE cell inh 3.8.
`C=CCOc1ccccc1CN(C(=O)CCl)c1ccc2c(c1)OCO2` gave PP5 inh 0.9, Granule exo inh 19.7, IDE cell activ 2.2, PP1 inh 11.7, SKKanGAS inh 0.8 and IDE cell inh -4.8.
`Nc1cc(=O)[nH]c(SCC(=O)N2N=C(c3ccc(Cl)cc3)CC2c2ccco2)n1` (stereo not given) gave PP5 inh 3.5, Granule exo inh 1.8, IDE cell activ -3.8, PP1 inh 20.5*, SKKanGAS inh 7.1, IDE cell inh 1.0, PP1 confirm 10.4 and PP5 counter -3.6.
`O=C(Nc1nnc(C2CC2)o1)c1ccc(S(=O)(=O)N2CCCCC2)cc1` gave PP5 inh 1.2, Granule exo inh 2.1, IDE cell activ 4.0, PP1 inh 20.1*, SKKanGAS inh 7.6, IDE cell inh -0.7, PP1 confirm 8.4 and PP5 counter -0.2.
Screening CCc1noc(C)c1C(=O)OCC(=O)N(CCOC)c1c(N)n(Cc2ccccc2)c(=O)[nH]c1=O returned PP5 inh -4.0, Granule exo inh 37.3, IDE cell activ 3.4, PP1 inh 22.0*, SKKanGAS inh -2.1, IDE cell inh 3.7, PP1 confirm -5.7 and PP5 counter -4.9.
CCc1nnc(NC(=O)c2ccc(S(=O)(=O)N(C)Cc3ccccc3)cc2)o1 was read as PP5 inh 2.5, Granule exo inh -0.2, IDE cell activ 6.4, PP1 inh 36.8*, SKKanGAS inh inconclusive, IDE cell inh -1.9, PP1 confirm 34.1* and PP5 counter 3.7.
CCCn1c(=O)c(C(=O)Nc2ccccc2)c(O)c2ccccc21 was read as PP5 inh -1.0, Granule exo inh 3.2, IDE cell activ -0.7, PP1 inh -5.5, SKKanGAS inh -2.5 and IDE cell inh 5.2.
`CC1(C)C=C2C(=NN(c3ccccc3)C(N)=C2C#N)CO1` gave PP5 inh 1.2, Granule exo inh 3.5, IDE cell activ -3.8, PP1 inh 33.5*, SKKanGAS inh 2.6, IDE cell inh -7.2, PP1 confirm 0.8 and PP5 counter 59.0*.
`CCCn1cnc2cc(NCc3cccc(OC)c3O)ccc21` gave PP5 inh 1.5, Granule exo inh -2.2, IDE cell activ 3.5, PP1 inh 5.7, SKKanGAS inh 13.7 and IDE cell inh -3.1.
`Cc1cc(C(=O)CN2C(=O)C(=O)N(C3CCCC3)C2=O)c(C)n1CCc1ccc(F)cc1` gave PP5 inh 0.2, Granule exo inh -1.4, IDE cell activ -2.2, PP1 inh 17.6*, IDE cell inh 0.3, PP1 confirm 5.8 and PP5 counter -4.8.
For COc1ccc(OC)c(Nc2nc(NCc3ccco3)c3ccccc3n2)c1 the results were PP5 inh 4.2, Granule exo inh 9.8, IDE cell activ 3.2, PP1 inh 10.0, SKKanGAS inh -2.3 and IDE cell inh 2.8.
Screening CCN1C[C@@H]2[C@@H]3C(=O)N(Cc4ccccc4)C(=O)[C@@H]3[C@](C)(C1=O)N2C(=O)c1ccc(Cl)c(Cl)c1 returned Granule exo inh 6.3 and IDE cell activ 4.3.
